# In the supplement of paper PMC6953052:
# Over roughly 1,700 compounds, “fraction of GFP-LC3-positive cells (≥5 vesicles/cell)” has its median near 0.43; the highest 2% begin near 0.81. Many of the other results were omitted from the sample, so the highest values are more common in it than they were.
# Test system: CbCln3 Δex7/8/Δex7/8 GFP-LC3 cerebellar neuronal cells
# Test: fraction of GFP-LC3-positive cells (≥5 vesicles/cell); higher = more autophagosome accumulation
# Outline: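 Compound (~50 nL in DMSO) was pin-transferred in duplicate onto wild-type or mutant CbCln3 cerebellar cells stably expressing GFP-LC3, seeded at 2 × 10^3/well in 384-well plates, for 24 h at 33 °C. After fixation in 3.2% PFA, three fields per well were imaged at 10×. The value reported is the duplicate average of the fraction of cells meeting a vesicle-count threshold, with CellProfiler counting GFP-LC3 vesicles per cell and out-of-focus images excluded. Cells met the threshold at 5 or more vesicles.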
row,SMILES,fraction of GFP-LC3-positive cells
1,C=C(C)[C@H]1O[C@H]2CC[C@@]3(C)[C@@](O)(CC[C@H]4[C@@H]5OC(C)(C)[C@H]6C[C@@H]7C(=C)Cc8c(Cl)cc9[nH]c(c5c9c8[C@@]76O)[C@@]43C)[C@]23O[C@@H]3[C@H]1O,0.866
2,CC[C@H]1CN2CCc3cc(OC)c(OC)cc3[C@@H]2C[C@@H]1C[C@H]1NCCc2cc(OC)c(OC)cc21.Cl.Cl [Emetine dihydrochloride],0.546
3,Br.C[C@@H]1NCCc2cc(O)c(O)cc21 [Salsolinol hydrobromide],0.504
4,C/C=C(/C)C(=O)O[C@H]1C(C)=C2[C@H]([C@@H]1OC(=O)CCCCCCC)[C@@](C)(OC(C)=O)C[C@H](OC(=O)CCC)[C@@]1(O)[C@H]2OC(=O)[C@@]1(C)O,0.847
5,"N=C(N)NOCC[C@H](N)C(=O)O.O.O=S(=O)(O)O [Canavanine sulfate monohydrate (L,+)]",0.416
6,CCCC(C)(COC(N)=O)COC(=O)NC(C)C (configuration not stated) [Carisoprodol],0.466
7,C[N+](C)(C)CCCCCCCCCC[N+](C)(C)C.[Br-].[Br-] [Decamethonium bromide],0.418
8,C/C1=C/C(=O)O[C@@H]2C[C@@H](CC[C@H](C)/C=C\CC1)O[C@@](O)([C@@H]1CSC(=O)N1)C2 [Latrunculin B],0.84
9,C[C@@]12N[C@@H](Cc3ccccc31)c1ccccc12.O=C(O)/C=C\C(=O)O [(-)-MK 801 hydrogen maleate],0.432
10,CC(=O)c1c(O)c(C)c(O)c(Cc2c(O)c3c(c(C(=O)/C=C/c4ccccc4)c2O)OC(C)(C)C=C3)c1O,0.551
11,CC(=O)c1c(O)c(C)c(O)c(Cc2c(O)c3c(c(C(=O)/C=C/c4ccccc4)c2O)OC(C)(C)C=C3)c1O [Rottlerin],0.553
12,CC(=O)O[C@H]1CC[C@@]2(C)C(=CC[C@@H]3[C@@H]2CC[C@]2(C)C(=O)CC[C@@H]32)C1 [Dehydroisoandosterone 3-acetate],0.384
13,CN1C(CC(O)c2ccccc2)CCCC1CC(O)c1ccccc1.Cl (configuration not stated) [Lobelanidine hydrochloride],0.433
14,COc1cc2c(cc1O)[C@@H]1Cc3ccc(OC)c(O)c3CN1CC2 [Scoulerine],0.821
15,"COc1ccc2c(c1OC)CN1CCc3cc4c(cc3C1C2)OCO4 (configuration not stated) [(d,l)-Tetrahydroberberine]",0.303
16,COc1ccc2c(c1O)-c1c(OC)c(OC)cc3c1[C@H](C2)N(C)CC3 [Isocorydine (+)],0.379
17,C[C@H]1O[C@@H](OC2CC[C@]3(C=O)[C@H]4CC[C@]5(C)[C@@H](C6=CC(=O)OC6)CC[C@]5(O)[C@@H]4CC[C@]3(O)C2)C[C@H](O)[C@@H]1O (some centres not stated) [Helveticoside],0.378
